{
  "source": "PubChem BioAssay AID588335",
  "about": "(The Scripps Research Institute Molecular Screening Center, 2011)",
  "note": "In all, about 360,000 compounds went through this assay and about 4,500 (1.2%) were called active. Cut-off read from the data, not from the text of the source: active = inhibition above about 30%; inactive = the rest. What follows is part of a selection rich in actives, with near analogues and random picks from the rest.",
  "data": [
    {"test": "GDH-TPI coupling enzyme inhibitors, primary screen, artefact control for M. tuberculosis FBA inhibitor project, biochemical, absorbance, full deck (AID 588335);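 note: 0% = DMSO wells and 100% = wells lacking the enzyme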", "conditions": "GDH-TPI coupled enzyme counterscreen, NADH absorbance; at 4.8 µM; hits give high values", "values": [
      {"smiles": "COCOc1cc(O)c(C(=O)/C=C/c2ccc(OCOC)c(OCOC)c2)c(OCOC)c1", "inhibition": "6.25% (inactive)"},
      {"smiles": "Cc1cc(Br)ccc1NC(=S)NC1CCCC1", "inhibition": "13.7% (inactive)"},
      {"smiles": "O=C1CCCC2=C1C(c1cccs1)n1nc(SCc3ccccc3)nc1N2", "note": "(configuration not stated)", "inhibition": "19.9% (inactive)"},
      {"smiles": "CC(C)(C)c1nnc2sc(SCC(O)=C(C#N)c3nc4ccccc4[nH]3)nn2c1=O", "inhibition": "9.05% (inactive)"},
      {"smiles": "O=C(N/N=C/c1c(O)n(C2CC2)c(=S)[nH]c1=O)c1ccccc1Cl", "inhibition": "40.6% (active)"},
      {"smiles": "O=C(CNC(=O)C(c1ccccc1)c1ccccc1)N/N=C\\c1ccc2c(c1)OCO2", "inhibition": "6.25% (inactive)"},
      {"smiles": "CCOc1ccc(CN(C)C(=O)c2ccc(=O)[nH]c2)cc1", "inhibition": "1.51% (inactive)"},
      {"smiles": "CN(Cc1ccccc1)C(=O)C(=O)c1cn(CC(=O)N2CCCC2)c2ccccc12", "inhibition": "13.8% (inactive)"},
      {"smiles": "COc1ccc(CCNC2=CC(=O)CC(C)(C)C2)cc1", "inhibition": "4.76% (inactive)"},
      {"smiles": "CN(CCc1ccccc1)C(=O)c1cccc(NC(=O)Cc2cccc(NC(=O)C3CCCN(C(=O)C4CCC4)C3)c2)c1", "note": "(configuration not stated)", "inhibition": "4.55% (inactive)"},
      {"smiles": "O=C(N/N=C/C=C/c1ccccc1)C1CC1(c1ccccc1)c1ccccc1", "note": "(configuration not stated)", "inhibition": "21.3% (inactive)"},
      {"smiles": "c1ccc(-c2csc(N3CCc4ccccc4C3)n2)cc1", "inhibition": "2.71% (inactive)"},
      {"smiles": "CCC(=O)Oc1cccc(C(=O)Nc2ccc(-c3nnc(-c4ccco4)o3)cc2)c1", "inhibition": "35.6% (active)"},
      {"smiles": "COc1ccccc1C(=O)Nc1ccnn1C1CCN(C(=O)C(C)(C)C)CC1", "inhibition": "2.52% (inactive)"},
      {"smiles": "CCOC(=O)c1sc(NC(=O)C(CC)Sc2nccn2C)nc1C", "note": "(configuration not stated)", "inhibition": "10.2% (inactive)"},
      {"smiles": "COc1ccc(/C=C/C(=O)NC(=S)NN2CCCCC2c2cccnc2)cc1", "note": "(configuration not stated)", "inhibition": "10.5% (inactive)"},
      {"smiles": "COc1ccccc1CCNC(=O)C1CCN(C(=O)/C=C/c2ccccc2)CC1", "inhibition": "1.82% (inactive)"},
      {"smiles": "Nc1ccc(-c2nnc(-c3ccc(-c4ccccc4)cc3)o2)cc1", "inhibition": "49.1% (active)"},
      {"smiles": "O=C(COc1cc2oc(=O)c3c(c2cc1Cl)CCC3)NCCCN1CCOCC1", "inhibition": "21.4% (inactive)"},
      {"smiles": "CC1(C)Cc2ccccc2/C(=C/C(=O)c2ccccc2)N1", "inhibition": "4.27% (inactive)"},
      {"smiles": "O=C1COc2ccc(C(=O)COC(=O)c3cccnc3Cl)cc2N1", "inhibition": "1.57% (inactive)"},
      {"smiles": "CC(=O)c1ccc(N2CCN(C(=O)CCNC(=O)Cn3ccc4ccccc4c3=O)CC2)cc1", "inhibition": "34.2% (active)"},
      {"smiles": "COC(=O)Cn1c(O)c(N=NC(=O)OC)c2ccccc21", "inhibition": "31.6% (active)"},
      {"smiles": "CCN(CCn1cccn1)Cc1cn[nH]c1-c1ccc(OC)cc1F", "inhibition": "0.63% (inactive)"},
      {"smiles": "COc1ccc(/C=C/C(=O)Nc2ccc(C34CC5CC(CC(O)(C5)C3)C4)cc2)cc1OC", "inhibition": "31% (active)"},
      {"smiles": "CN(C(=O)CCn1c(=S)oc2ccccc21)C1CCCCC1", "inhibition": "2.6% (inactive)"},
      {"smiles": "Cc1noc(COc2ccccc2OCc2onc(C)c2Cl)c1Cl", "inhibition": "-5.03% (inactive)"},
      {"smiles": "CCSC(C)CC1C/C(=N/O)c2c(C)noc2C1", "note": "(configuration not stated)", "inhibition": "-6.62% (inactive)"},
      {"smiles": "Cc1ccc(-c2nn(C(C)(C)C)c3ncnc(N)c23)cc1", "inhibition": "11.5% (inactive)"},
      {"smiles": "C=CCNC(=O)COc1coc(CN2CCN(Cc3ccccc3)CC2)cc1=O", "inhibition": "-4.97% (inactive)"},
      {"smiles": "C=CCOc1ccc(/C=N/n2cncn2)cc1OC", "inhibition": "19.5% (inactive)"},
      {"smiles": "N=c1ccccn1Cc1ccccc1", "inhibition": "-9.4% (inactive)"},
      {"smiles": "COc1ccc(CCNC(=O)COC(=O)c2ccc[nH]c2=O)cc1", "inhibition": "7.19% (inactive)"},
      {"smiles": "Cc1c(O)c(C)c2c(c1O)C(=O)C[C@@H](c1ccccc1)O2", "inhibition": "31% (active)"},
      {"smiles": "CSc1ccc(-c2c(C#N)c(N)nc3c2c(C)nn3-c2ccccc2)cc1", "inhibition": "21.3% (inactive)"},
      {"smiles": "CCOC(=O)Cn1c(O)c(N=NC(=O)CNC(=O)Cc2ccccc2)c2ccccc21", "inhibition": "28.8% (inactive)"},
      {"smiles": "CC1(C)CC(N(Cc2ccccc2)C(=O)Cc2ccccc2)CCO1", "note": "(configuration not stated)", "inhibition": "-7.26% (inactive)"},
      {"smiles": "CCN(/N=C/c1ccccc1)c1cc(=O)n(C)c(=O)[nH]1", "inhibition": "36.7% (active)"},
      {"smiles": "CCOc1ccc(C(=O)NCC(=O)N2CCCCCCC2)cc1OCC", "inhibition": "-2.14% (inactive)"},
      {"smiles": "COC(=O)c1ccc(COc2ccc(/C=C/C(=O)c3ccc(OC)c(CSCC(=O)O)c3)cc2OC)cc1", "inhibition": "7.37% (inactive)"},
      {"smiles": "CCOc1cc(/C=N/NC(=O)CN2CCCCC2)ccc1O", "inhibition": "21.8% (inactive)"},
      {"smiles": "N#CC1=C(N)N(c2ccc(F)cc2)C(=O)C1", "inhibition": "4.15% (inactive)"},
      {"smiles": "Cc1c(NS(=O)(=O)c2cccc(C(=O)Nc3ccc(SC(F)F)cc3)c2)c(=O)n(-c2ccccc2)n1C", "inhibition": "0.43% (inactive)"},
      {"smiles": "Cc1c(N=Nc2ccc(N(C)C)cc2)c(=O)n(-c2ccccc2)n1C", "inhibition": "7.74% (inactive)"},
      {"smiles": "CCc1ccc(-c2cc3c(=O)n(CC(=O)NCCCN4CCN(Cc5ccccc5)CC4)nc(C)n3n2)cc1", "inhibition": "5.56% (inactive)"},
      {"smiles": "CCn1c(=O)c2cc(C(=O)Nc3cccc(C(C)=O)c3)sc2c2ccccc21", "inhibition": "-0.68% (inactive)"},
      {"smiles": "Cc1cccc(C)c1NC(=S)N(Cc1cccnc1)Cc1ccccc1Cl", "inhibition": "0.63% (inactive)"},
      {"smiles": "CCOC(=O)c1c(/N=C/c2cc(C)ccc2O)sc2c1CCC2", "inhibition": "9.89% (inactive)"},
      {"smiles": "O=C(CNC(=O)c1ccccc1)NCC(=O)OCc1ccc(Cl)cc1", "inhibition": "4.85% (inactive)"},
      {"smiles": "Cc1ccc(C(=O)COC(=O)CCCC(=O)NC2CCCCC2)cc1[N+](=O)[O-]", "inhibition": "-3% (inactive)"},
      {"smiles": "Cc1cccc(CCNS(=O)(=O)c2ccc(S(=O)(=O)NC3CCCC3)cc2)c1", "inhibition": "10.9% (inactive)"},
      {"smiles": "CC(C)(C)C(=O)c1cnc(Nc2ccccc2)s1", "inhibition": "35.6% (active)"},
      {"smiles": "CCN(C(=O)COC(=O)c1cc(S(=O)(=O)N2CCc3ccccc32)ccc1OC)C1CCS(=O)(=O)C1", "note": "(configuration not stated)", "inhibition": "-2.55% (inactive)"},
      {"smiles": "Cc1onc(-c2ccccc2)c1-c1nnc(COC(=O)c2ccc(N(C)C)cc2)o1", "inhibition": "16.8% (inactive)"},
      {"smiles": "Cc1c(C(=O)NCCN2C(=O)S/C(=C\\c3cccs3)C2=O)cccc1[N+](=O)[O-]", "inhibition": "39.5% (active)"},
      {"smiles": "C=C(C)CNC(=S)/N=c1\\scc(C)n1CC", "inhibition": "13.2% (inactive)"},
      {"smiles": "CC1CC(=NNC(=O)C2COc3ccccc3O2)CC(C)(C)C1", "note": "(configuration not stated)", "inhibition": "-8.18% (inactive)"}
    ]}
  ]
}
